CYP2C9 act: CYP2C9 (human) activation | P11712 | recombinant CYP2C9, luciferin-H conversion, luminescence; active compounds read high; factor 1 = untreated enzyme, 0 = blocked | activation factor at 5 µM | 96,000 tested, 1.4% active | AID 1024;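 active = activation factor of 2 or more for CYP2C9 at a 5 µM dose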
Target sequence (P11712 whole entry, looked up): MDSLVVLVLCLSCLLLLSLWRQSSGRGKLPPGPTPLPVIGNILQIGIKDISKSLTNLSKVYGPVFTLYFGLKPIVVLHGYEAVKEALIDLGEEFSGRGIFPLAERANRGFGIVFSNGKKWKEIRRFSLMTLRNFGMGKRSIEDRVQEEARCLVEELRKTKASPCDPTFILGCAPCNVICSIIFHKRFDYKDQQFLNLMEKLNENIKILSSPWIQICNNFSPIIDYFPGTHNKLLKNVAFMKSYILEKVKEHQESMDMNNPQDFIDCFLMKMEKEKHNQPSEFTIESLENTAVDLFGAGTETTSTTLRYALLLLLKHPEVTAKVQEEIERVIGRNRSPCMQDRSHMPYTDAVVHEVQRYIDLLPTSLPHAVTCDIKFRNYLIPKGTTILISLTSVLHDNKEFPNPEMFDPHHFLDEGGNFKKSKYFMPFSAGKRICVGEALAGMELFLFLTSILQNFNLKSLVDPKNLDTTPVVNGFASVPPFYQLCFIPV
Cav3 T inh: blocks human Cav3.2 T-type calcium channel | AID 449739 | Cav3.2-expressing cells, Fluo-4 calcium fluorescence FDSS; active compounds read low | B-score at 10 µM | 100,000 tested, 4% active | O95180;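 active = single-dose well whose peak fluorescence ratio is a statistical outlier from its plate by either plate-standardised score or position-corrected B-score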
CYP2C9 inhib: human CYP2C9 inhibition | CYP2C9 Supersomes, luciferin-H conversion, luminescence | inhibition, % at 5 µM | 96,000 tested, 20% active | AID 777;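 active = blocking of liver enzyme CYP2C9 beyond about 50% at 5 µM, limit read from the data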
CYP2C19 activ: cytochrome P450 2C19 (human) activation; 96,000 tested, under 10 active; activation factor at 5 µM; P33261; recombinant CYP2C19, luciferin-H EGE luminescence; active compounds read high; 0 = fully inhibited enzyme, 1 = untreated enzyme; AID 1025;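 active = activation factor of at least 2 at 5 µM in the primary screen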
CYP2C19 inh: blocks human cytochrome P450 2C19; P33261; CYP2C19 Supersomes, luciferin-H EGE luminescence, 30 min; inhibition, % at 5 µM; 96,000 tested, 21% active;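 active = CYP2C19 inhibition above a set limit at 5 µM in the primary screen, cut at about 50% in these data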
A number is an active result; i = inactive; nt = no result given. This is a sample that favours compounds with a hit; in the whole collection about 27% have one here.

SMILES | CYP2C9 act | Cav3 T inh | CYP2C9 inhib | CYP2C19 activ | CYP2C19 inh
CCOC(=O)c1cc(-c2ccccc2)sc1NC(=O)CN1C(=O)NC(CC)(c2ccccc2)C1=O (stereo not given) | i | i | 89 | i | i
CCCC(=O)Nc1ccc(C(=O)Nc2nnc(COCC)s2)cc1 | nt | i | nt | nt | nt
COc1ccc(C2=NOC(C(=O)NCc3ccccc3)C2)cc1 (stereo not given) | i | nt | i | i | i
O=C(c1ccc(Cl)c(F)c1F)N1CCOCC1 | i | i | i | i | i
CC(=O)C(Sc1ccc2nnc(-c3ccc(F)cc3)n2n1)C(C)=O | i | i | 70 | i | i
NNc1ncnc2c1cnn2-c1ccccc1 | i | i | i | i | i
CCCCN(Cc1cc2cc(OC)ccc2[nH]c1=O)C(=O)c1ccccn1 | i | i | i | i | i
CCOc1ccc(N2CC(C(=O)OCC(=O)NCc3ccccc3)CC2=O)cc1 (stereo not given) | i | i | i | i | i
C=CCn1c(SCC(N)=O)nnc1-c1cc(Br)ccc1O | i | i | i | i | 86.9
COC(=O)CCn1nnc(-c2ccc(C)cc2)n1 | i | i | i | i | i
COC(=O)c1ccc(NC(=O)C2CCCN(S(=O)(=O)c3cnc[nH]3)C2)cc1 (stereo not given) | i | i | 86 | i | 79
COc1ccc(N(C(=O)Cn2cnc3ccccc32)C(C(=O)NC2CCCCC2)c2ccccc2)cc1 (stereo not given) | i | -3.49 | i | i | i
Cc1cnc(NC(=O)CSc2ccc(Cl)cc2)s1 | i | i | i | i | 68.8
Cc1ccc(/C=C/S(=O)(=O)N2CCC(C(=O)O)CC2)cc1 | i | i | i | i | i
COc1cc(C2C(C#N)=C(N)OC3=C2C(=O)CC(C)(C)C3)ccc1OC(=O)N1CCOCC1 (stereo not given) | i | i | 54 | i | i
N#CC1=C(N)OC2=C(C(=O)CCC2)C1c1ccc(OC(=O)N2CCOCC2)cc1 (stereo not given) | i | i | i | i | i
O=C(Nc1ccc(O)cc1)c1ccc(C(=O)c2ccccc2)o1 | i | i | i | i | i
Cc1ccc(N(C(=O)c2csnn2)C(C(=O)NC(C)(C)C)c2cccs2)cc1 (stereo not given) | i | i | i | i | 77
COCCCNC(=O)Cn1ncc2c(=O)oc3ccccc3c21 | i | i | i | i | i
CCOC(=O)c1ccc(C(=O)OCC)nc1 | i | i | i | i | i
CCCCNC(=O)C1=C(N)C(C(=O)Nc2ccc(C)c(S(=O)(=O)N3CCCCC3)c2)SC1=Nc1ccc(C)cc1C (stereo not given) | i | nt | 79.3 | i | i
O=C(CSc1cccc2cccnc12)OCC(=O)c1ccccc1 | 2.6 | i | i | i | i
COc1ccc(Br)cc1C(=O)Nc1ccccc1-c1ccccc1 | i | i | i | i | i
Cc1cc(C)c2c(N)c(S(=O)(=O)Cc3ccccc3)sc2n1 | 3 | nt | i | i | 99
Cn1c(SCc2nnc(-c3ccccc3Br)o2)nc2sc3c(c2c1=O)CCC3 | i | i | 94 | i | 77
SMILES | CYP2C9 act | Cav3 T inh | CYP2C9 inhib | CYP2C19 activ | CYP2C19 inh
COC(=O)c1ccc(NCCc2csc(-c3ccc(C)cc3)n2)c([N+](=O)[O-])c1 | i | i | 60 | i | 52
CCCn1cc(SCC(=O)Nc2nnc(C)s2)c2ccccc21 | i | i | 63 | i | i
COc1cccc(C2=NOC(C(=O)NCc3ccccc3)C2)c1 (stereo not given) | i | nt | i | i | 50
Cn1cnc2cc(NC(=O)c3ccc(Cl)cc3)ccc21 | nt | i | nt | nt | nt
Cc1cccc(NC(=O)CS(=O)(=O)c2c[nH]c3ccccc23)c1C | i | i | i | i | i
CCOC(=O)CSc1nc(N)c(C#N)c(CC(C)C)c1C#N | i | i | i | i | i
CCC(C)C(=O)Nc1cc(C(=O)OC)cc(C(=O)OC)c1 (stereo not given) | i | i | 61 | i | i
COc1ccc(OCC(=O)N2CCN(S(=O)(=O)c3ccc(Cl)cc3)CC2)cc1 | i | i | i | i | i
CCc1ccc(OCCNC(=O)c2cccs2)cc1 | i | -5.9 | 74 | i | i
CC(=O)c1ccc(N2CCN(C(=O)c3ccco3)CC2)c(F)c1 | i | i | i | i | i
O=C(NCCc1ccc(Cl)cc1)C1CCN(S(=O)(=O)N2CCC3(CC2)OCCO3)CC1 | i | i | i | i | 76.7
Cc1ccc2c(c1)c1c3n2CCN(C(=O)C2CC2)C3CCC1 (stereo not given) | i | i | 50.3 | i | i
Oc1c(Cl)cc(Cl)cc1C(C#Cc1ccccc1)N1CCOCC1 (stereo not given) | i | i | 67 | i | i
Cc1c(O)c(CN2CCCCC2)cc2c3c(c(=O)oc12)CCC3 | i | i | 70 | i | i
Cc1ccc(CNC(=O)C(Cc2ccccc2)NS(=O)(=O)c2cccs2)cc1 (stereo not given) | i | i | i | i | 61
O=C(Cc1cccs1)NCCn1ccc2ccccc21 | i | i | i | i | 73
Cc1ccc(NC(=O)CC2S/C(=N/c3nccs3)N(C)C2=O)c(C)c1 (stereo not given) | i | i | 98 | i | 96
CSc1ccccc1NC(=O)CN(c1cccc(C)c1)S(C)(=O)=O | i | i | 53 | i | 51
COc1cnc(-c2ccccn2)nc1Sc1cccc(Cl)c1 | i | i | i | i | i
COc1ccc(C)cc1S(=O)(=O)Nc1cc(Cl)ccc1Cl | nt | i | nt | nt | nt
CCCCn1c2c(c(=O)n(C)c1=O)C(c1ccc(OC)cc1)N1CCCCCC1=N2 (stereo not given) | i | i | i | i | i
CC1(C)CC(=O)C2=C(C1)OC(N)=C(C#N)C2c1ccc(OC(=O)N2CCOCC2)cc1 (stereo not given) | i | i | 60 | i | i
c1ccc2c(c1)[nH]c1c(NCC3CCCO3)ncnc12 (stereo not given) | i | i | 54.2 | i | i
Cc1nc(SCC(=O)Nn2c(-c3ccccc3)nc3ccccc3c2=O)n[nH]1 | i | i | i | i | i
COc1ccc(CNS(=O)(=O)c2ccc(S(=O)(=O)N3CCCCC3)cc2)cc1 | i | i | i | i | i
SMILES | CYP2C9 act | Cav3 T inh | CYP2C9 inhib | CYP2C19 activ | CYP2C19 inh
CSc1cccc(NC(=O)CN(c2cc(C)ccc2C)S(C)(=O)=O)c1 | i | -5.76 | 55.7 | i | 84.8
CCCC(C)NCC(=O)Nc1ccccc1-c1ccccc1 (stereo not given) | i | i | i | i | 64.8
COc1ccc(Cl)cc1NC(=O)C1CSC(c2ccncc2)=N1 (stereo not given) | nt | i | nt | nt | nt
CC1=CC(C)(C)N2C(=O)C3(SCC(=O)N3c3ccc(F)cc3)c3cc(C)cc1c32 (stereo not given) | i | i | 63 | i | i
COc1ccc(OCC(O)Cn2ccnc2C)cc1 (stereo not given) | nt | i | nt | nt | nt
CCS(=O)(=O)N1Cc2ccccc2CC1C(=O)N1CCN(c2ccccc2)CC1 (stereo not given) | i | nt | i | i | i
Cc1ccccc1OCc1nc(-c2ccc(NC(=O)c3ccco3)cc2)no1 | nt | i | nt | nt | nt
Cc1ccc(-c2nn(-c3ccccc3)c3[nH]c(=O)c(CNCc4ccccc4)cc23)cc1 | nt | -3.6 | nt | nt | nt
O=C(c1ccc(Cl)c(S(=O)(=O)N2CCCCCC2)c1)N1CCN(c2ccccn2)CC1 | i | i | 57 | i | i

High-throughput results deposited in PubChem by several laboratories.
